Experiments:
Test in all cases: DAPPL (digital affinity profiling via proximity ligation, sequencing); 10 mM Tris-HCl pH 7.5, 50 mM NaCl, 1 mM DTT, 4% glycerol, room temperature, 30 min; GST-TFs on glutathione beads, 16-mer random dsDNA library, 0.1% formaldehyde crosslink after washing; high values mean tight binding
Details in all cases: protein: recombinant; tags: N-terminal GST; dsDNA, one strand shown
ERF = target: T1, ERF (Homo sapiens, UniProt P50548 1-548)
T1 sequence: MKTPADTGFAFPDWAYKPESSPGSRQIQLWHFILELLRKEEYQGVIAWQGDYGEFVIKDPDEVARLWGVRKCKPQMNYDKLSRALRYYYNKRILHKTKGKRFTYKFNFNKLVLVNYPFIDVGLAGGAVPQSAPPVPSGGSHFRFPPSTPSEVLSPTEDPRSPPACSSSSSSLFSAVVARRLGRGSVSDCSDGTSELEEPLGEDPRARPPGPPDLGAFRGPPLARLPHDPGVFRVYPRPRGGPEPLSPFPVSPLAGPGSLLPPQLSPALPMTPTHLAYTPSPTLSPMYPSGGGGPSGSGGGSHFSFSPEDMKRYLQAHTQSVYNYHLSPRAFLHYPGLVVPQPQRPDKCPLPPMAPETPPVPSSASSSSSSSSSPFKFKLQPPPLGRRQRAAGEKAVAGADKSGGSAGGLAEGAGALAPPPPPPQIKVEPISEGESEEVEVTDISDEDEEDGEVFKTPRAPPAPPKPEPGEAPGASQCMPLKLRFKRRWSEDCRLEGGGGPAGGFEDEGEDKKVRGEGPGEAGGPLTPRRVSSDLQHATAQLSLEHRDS
How it was run: (§1)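 Binding signal is given per hexamer as its read frequency for a factor divided by its frequency in the tag-only sample. GST-fused human transcription factors were expressed in yeast, captured on glutathione beads, barcoded with DNA and pooled with that sample, then incubated with 200 nmole of a 16-mer random double-stranded DNA library in Tris/NaCl/DTT/glycerol buffer for 30 min at room temperature. The pools were then washed, crosslinked, proximity-ligated, amplified by PCR and sequenced on an Illumina NextSeq500.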

ETV3L = target: T2, ETV3L (Homo sapiens, UniProt Q6ZN32 1-361)
T2 sequence: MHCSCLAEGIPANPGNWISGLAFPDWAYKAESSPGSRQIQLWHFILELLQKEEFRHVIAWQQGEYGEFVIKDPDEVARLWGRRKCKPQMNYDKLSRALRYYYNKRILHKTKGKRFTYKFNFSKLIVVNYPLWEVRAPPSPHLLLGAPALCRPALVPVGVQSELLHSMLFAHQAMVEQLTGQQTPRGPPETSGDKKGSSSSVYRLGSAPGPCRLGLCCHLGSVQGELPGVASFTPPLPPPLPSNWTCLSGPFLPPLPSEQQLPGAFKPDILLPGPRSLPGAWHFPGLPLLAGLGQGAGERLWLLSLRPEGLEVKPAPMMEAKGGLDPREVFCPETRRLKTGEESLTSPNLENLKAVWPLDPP
How it was run: as §1

ETS2 = target: T3, ETS2 (Homo sapiens, UniProt P15036 1-469)
T3 sequence: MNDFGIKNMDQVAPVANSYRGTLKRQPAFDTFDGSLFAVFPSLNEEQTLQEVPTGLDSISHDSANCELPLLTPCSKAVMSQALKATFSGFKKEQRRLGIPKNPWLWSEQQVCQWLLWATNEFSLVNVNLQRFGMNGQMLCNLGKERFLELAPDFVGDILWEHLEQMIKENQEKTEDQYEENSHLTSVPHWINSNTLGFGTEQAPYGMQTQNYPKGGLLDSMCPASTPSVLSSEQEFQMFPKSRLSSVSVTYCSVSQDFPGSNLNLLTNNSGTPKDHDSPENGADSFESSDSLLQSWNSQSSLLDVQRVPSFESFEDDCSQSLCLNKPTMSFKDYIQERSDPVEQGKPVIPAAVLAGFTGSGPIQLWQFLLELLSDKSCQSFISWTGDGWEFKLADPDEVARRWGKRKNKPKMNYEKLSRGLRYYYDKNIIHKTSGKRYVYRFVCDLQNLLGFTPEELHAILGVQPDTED
How it was run: as §1

SPDEF = target: T4, SPDEF (Homo sapiens, UniProt O95238 1-335)
T4 sequence: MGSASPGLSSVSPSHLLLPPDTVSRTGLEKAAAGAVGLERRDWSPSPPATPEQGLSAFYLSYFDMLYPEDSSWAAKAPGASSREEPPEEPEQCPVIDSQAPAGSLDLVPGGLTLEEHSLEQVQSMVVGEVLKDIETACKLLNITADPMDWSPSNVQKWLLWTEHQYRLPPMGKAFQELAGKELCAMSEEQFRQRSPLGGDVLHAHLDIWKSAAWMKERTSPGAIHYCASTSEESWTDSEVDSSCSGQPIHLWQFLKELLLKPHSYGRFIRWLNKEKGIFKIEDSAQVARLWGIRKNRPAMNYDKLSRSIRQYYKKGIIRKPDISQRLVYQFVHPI
How it was run: as §1

ETV7 = target: T5, ETV7 (Homo sapiens, UniProt Q9Y603 1-341)
T5 sequence: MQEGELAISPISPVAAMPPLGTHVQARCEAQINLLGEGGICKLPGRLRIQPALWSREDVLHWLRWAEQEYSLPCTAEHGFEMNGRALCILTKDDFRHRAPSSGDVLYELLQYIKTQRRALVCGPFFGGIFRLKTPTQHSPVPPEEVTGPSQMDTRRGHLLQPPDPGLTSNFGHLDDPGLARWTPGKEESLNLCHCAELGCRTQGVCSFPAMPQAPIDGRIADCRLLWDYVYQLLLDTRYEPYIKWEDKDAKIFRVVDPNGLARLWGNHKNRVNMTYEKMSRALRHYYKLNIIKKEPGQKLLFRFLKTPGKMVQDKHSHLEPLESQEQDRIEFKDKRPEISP
How it was run: as §1

ELF5 = target: T6, ELF5 (Homo sapiens, UniProt Q9UKW6-2 1-255)
T6 sequence: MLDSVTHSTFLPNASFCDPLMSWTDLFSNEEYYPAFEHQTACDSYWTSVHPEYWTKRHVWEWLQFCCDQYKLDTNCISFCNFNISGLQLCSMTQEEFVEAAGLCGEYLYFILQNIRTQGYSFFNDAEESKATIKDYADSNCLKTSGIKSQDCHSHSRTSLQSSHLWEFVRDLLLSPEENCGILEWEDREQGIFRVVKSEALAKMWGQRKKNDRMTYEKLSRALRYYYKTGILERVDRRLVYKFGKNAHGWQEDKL
How it was run: as §1

ETV3 = target: T7, ETV3 (Homo sapiens, UniProt P41162-2 1-143)
T7 sequence: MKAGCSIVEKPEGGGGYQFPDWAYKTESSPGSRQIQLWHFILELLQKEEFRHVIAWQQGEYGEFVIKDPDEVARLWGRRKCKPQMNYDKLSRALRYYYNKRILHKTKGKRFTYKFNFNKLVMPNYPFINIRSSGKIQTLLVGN
How it was run: as §1

ETV6 = ETV6 (Homo sapiens, UniProt P41212 1-452)
How it was run: as §1

Chain of ETV6 (P41212 whole entry): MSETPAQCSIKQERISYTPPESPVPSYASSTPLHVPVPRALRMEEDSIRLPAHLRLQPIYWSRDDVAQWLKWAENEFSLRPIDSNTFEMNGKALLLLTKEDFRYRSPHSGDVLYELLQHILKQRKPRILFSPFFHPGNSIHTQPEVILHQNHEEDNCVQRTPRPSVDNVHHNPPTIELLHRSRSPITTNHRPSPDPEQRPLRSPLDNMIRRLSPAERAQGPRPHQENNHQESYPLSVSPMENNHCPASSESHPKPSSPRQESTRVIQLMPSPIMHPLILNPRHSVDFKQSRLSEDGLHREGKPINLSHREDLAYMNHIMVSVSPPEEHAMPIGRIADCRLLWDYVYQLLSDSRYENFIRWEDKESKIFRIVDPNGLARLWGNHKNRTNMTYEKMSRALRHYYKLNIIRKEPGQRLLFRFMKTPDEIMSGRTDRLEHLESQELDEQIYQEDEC

CTTGTA
binding signal (ERF): 1.45 fold enrichment (6-mer frequency, TF over GST control)
binding signal (ETV3L): 1.26 fold enrichment (6-mer frequency, TF over GST control)
binding signal (ETS2): 1.44 fold enrichment (6-mer frequency, TF over GST control)
binding signal (SPDEF): 1.45 fold enrichment (6-mer frequency, TF over GST control)
binding signal (ETV7): 1.17 fold enrichment (6-mer frequency, TF over GST control)
binding signal (ELF5): 1.36 fold enrichment (6-mer frequency, TF over GST control)
binding signal (ETV3): 1.48 fold enrichment (6-mer frequency, TF over GST control)
binding signal (ETV6): 1.37 fold enrichment (6-mer frequency, TF over GST control)

TCTTAA
binding signal (ERF): 1.19 fold enrichment (6-mer frequency, TF over GST control)
binding signal (ETV3L): 1.37 fold enrichment (6-mer frequency, TF over GST control)
binding signal (ETS2): 1.22 fold enrichment (6-mer frequency, TF over GST control)
binding signal (SPDEF): 1.28 fold enrichment (6-mer frequency, TF over GST control)
binding signal (ETV7): 1.27 fold enrichment (6-mer frequency, TF over GST control)
binding signal (ELF5): 1.2 fold enrichment (6-mer frequency, TF over GST control)
binding signal (ETV3): 1.23 fold enrichment (6-mer frequency, TF over GST control)
binding signal (ETV6): 1.26 fold enrichment (6-mer frequency, TF over GST control)

GTTCCT
binding signal (ERF): 1.49 fold enrichment (6-mer frequency, TF over GST control)
binding signal (ETV3L): 1.71 fold enrichment (6-mer frequency, TF over GST control)
binding signal (ETS2): 1.75 fold enrichment (6-mer frequency, TF over GST control)
binding signal (SPDEF): 1.74 fold enrichment (6-mer frequency, TF over GST control)
binding signal (ETV7): 1.67 fold enrichment (6-mer frequency, TF over GST control)
binding signal (ELF5): 2.54 fold enrichment (6-mer frequency, TF over GST control)
binding signal (ETV3): 1.88 fold enrichment (6-mer frequency, TF over GST control)
binding signal (ETV6): 1.82 fold enrichment (6-mer frequency, TF over GST control)

GCTAAA
binding signal (ERF): 1.19 fold enrichment (6-mer frequency, TF over GST control)
binding signal (ETV3L): 1.15 fold enrichment (6-mer frequency, TF over GST control)
binding signal (ETS2): 1.13 fold enrichment (6-mer frequency, TF over GST control)
binding signal (SPDEF): 1.08 fold enrichment (6-mer frequency, TF over GST control)
binding signal (ETV7): 1.08 fold enrichment (6-mer frequency, TF over GST control)
binding signal (ELF5): 1.04 fold enrichment (6-mer frequency, TF over GST control)
binding signal (ETV3): 1.13 fold enrichment (6-mer frequency, TF over GST control)
binding signal (ETV6): 1.08 fold enrichment (6-mer frequency, TF over GST control)

TATTAT
binding signal (ERF): 1.19 fold enrichment (6-mer frequency, TF over GST control)
binding signal (ETV3L): 1.24 fold enrichment (6-mer frequency, TF over GST control)
binding signal (ETS2): 1.16 fold enrichment (6-mer frequency, TF over GST control)
binding signal (SPDEF): 1.29 fold enrichment (6-mer frequency, TF over GST control)
binding signal (ETV7): 1.28 fold enrichment (6-mer frequency, TF over GST control)
binding signal (ELF5): 1.2 fold enrichment (6-mer frequency, TF over GST control)
binding signal (ETV3): 1.27 fold enrichment (6-mer frequency, TF over GST control)
binding signal (ETV6): 1.3 fold enrichment (6-mer frequency, TF over GST control)

AAACTA
binding signal (ERF): 1.29 fold enrichment (6-mer frequency, TF over GST control)
binding signal (ETV3L): 1.27 fold enrichment (6-mer frequency, TF over GST control)
binding signal (ETS2): 1.35 fold enrichment (6-mer frequency, TF over GST control)
binding signal (SPDEF): 1.29 fold enrichment (6-mer frequency, TF over GST control)
binding signal (ETV7): 1.31 fold enrichment (6-mer frequency, TF over GST control)
binding signal (ELF5): 1.32 fold enrichment (6-mer frequency, TF over GST control)
binding signal (ETV3): 1.24 fold enrichment (6-mer frequency, TF over GST control)
binding signal (ETV6): 1.25 fold enrichment (6-mer frequency, TF over GST control)

ATTCGA
binding signal (ERF): 1.29 fold enrichment (6-mer frequency, TF over GST control)
binding signal (ETV3L): 1.47 fold enrichment (6-mer frequency, TF over GST control)
binding signal (ETS2): 1.31 fold enrichment (6-mer frequency, TF over GST control)
binding signal (SPDEF): 1.28 fold enrichment (6-mer frequency, TF over GST control)
binding signal (ETV7): 1.28 fold enrichment (6-mer frequency, TF over GST control)
binding signal (ELF5): 1.24 fold enrichment (6-mer frequency, TF over GST control)
binding signal (ETV3): 1.22 fold enrichment (6-mer frequency, TF over GST control)
binding signal (ETV6): 1.23 fold enrichment (6-mer frequency, TF over GST control)

— article PMC7862700, “An all-to-all approach to the identification of sequence-specific readers for epigenetic DNA modifications on cytosine”
